Bioassay records (PubChem)
A selection: hits, their analogues and other compounds. The true share with any hit is near 11%.
ALDH1A1 inh – qHTS Assay for Inhibitors of Aldehyde Dehydrogenase 1 (ALDH1A1) | Aldehyde dehydrogenase 1A1 (Homo sapiens), P00352 | Purified ALDH1A1, NADH fluorescence, propionaldehyde substrate | Potency, µM (doses to about 75.3 µM), for inactives: top-dose activity, negative = inhibition, actives largely listed as inhibitors | hit rate 7.3% among 220,000;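 note: potency is the fitted concentration of half-maximal effect; plate controls were no enzyme wells and a reference inhibitor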
HPGD inh – qHTS Assay for Inhibitors of HPGD (15-Hydroxyprostaglandin Dehydrogenase); 15-hydroxyprostaglandin dehydrogenase [NAD(+)] (Homo sapiens), P15428; purified HPGD, NADH fluorescence kinetic, PGE2 substrate; Potency, µM, without a hit: top-dose activity change, negative = inhibition, usual class: inhibitors; hit rate 4.3% among 150,000; note: potency is the fitted concentration of half-maximal effect
Target sequence (P15428 whole entry, looked up): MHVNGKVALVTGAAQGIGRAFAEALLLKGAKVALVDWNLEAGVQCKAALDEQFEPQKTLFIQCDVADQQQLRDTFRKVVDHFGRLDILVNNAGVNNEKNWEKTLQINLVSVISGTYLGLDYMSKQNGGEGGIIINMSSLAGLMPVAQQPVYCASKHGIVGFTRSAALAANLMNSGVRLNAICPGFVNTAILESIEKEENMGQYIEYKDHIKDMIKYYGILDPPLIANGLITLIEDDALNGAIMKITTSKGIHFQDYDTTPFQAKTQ
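20 nM HPGD preincubated 15 min at room temperature with compound in 50 mM Tris-HCl pH 8, 0.01% Tween 20. Started with 1 mM NAD+ and 30 uM prostaglandin E2; NADH fluorescence (360/450 nm) read 5 times over 30-s intervals, last minus first.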
PNC inhibitor – High Content Assay for Compounds that inhibit the Assembly of the Perinucleolar Compartment | PC3M PTB-GFP, PNC prevalence imaging, 16 h; active compounds read low | AID 2417, 2010 | activity change (PNC), negative = inhibition, % at 10 µM | hit rate 3.1% among 140,000;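 active = readout at or below -70, meaning at least 70% loss of cells showing the perinucleolar compartment, a nuclear body marking cancer cells; inconclusive = readout between -30 and a set limit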;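 note: plate controls were DMSO wells for no effect and camptothecin positive control wells for full effect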
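Read-out is percentage of cells bearing a perinucleolar compartment, from automated 20x imaging of fixed, Hoechst-stained PC3M PTB-GFP cells. Cells were seeded 4 h, then exposed 16 h to compound (23 nl of library stock) in duplicate plates.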
Active calls of the source: *; ? = inconclusive; . = not tested or not shown; [ ] = remark or other dose. Unless noted, calls come from the whole dose curve; as a rule, active = well fitted inhibition curve with a large enough effect (not every such curve was filed as active); inconclusive = small, poorly fitted or top-dose-only effect, or another doubt; inactive = no such curve, though single readings can be large or run the other way. Unless noted, % is set by controls: 0 for no effect and ±100 for the full control effect.

SMILES	ALDH1A1 inh	HPGD inh	PNC inhibitor
Clc1ccc(C[n+]2csc3ccccc32)cc1	2.8µM*	16µM*	21
COc1ccc(CNC(=O)CSCc2c(F)cccc2Cl)cc1	2.2µM*	.	.
Cc1cc(OCC(=O)Nc2nnc(C3CC3)s2)ccc1[N+](=O)[O-]	1%	.	.
CC(NC(=O)c1cn(C(C)c2ccccc2F)nn1)c1ccncc1 (centres undefined)	-10%	.	.
CCOC(=O)c1cc2c(nc1N)CC(C)(C)OC2	?	?	4
CC(C)c1ccc(N(CC(=O)NCCSC(C)(C)C)S(C)(=O)=O)cc1	-10%	-19%	1
Cc1ccc(Nc2nc(CSc3nnc(-c4ccccc4C)n3C)cs2)cc1	?	.	-107*
COc1ccc(S(=O)(=O)N2CCC(C(=O)N3CCc4ccccc4C3)CC2)cc1	?	35µM*	5
NS(=O)(=O)c1ccc(NC(=O)CN2CCCCC2)cc1	4%	-11%	-83*
N#Cc1cccc(NC(=O)N2CCCC3(CCN(C(=O)c4cnccn4)CC3)C2)c1	10%	-1%	.
CCn1c(SCC(=O)Nc2cc(C)on2)nnc1-c1ccccc1	-1%	1%	-11
CS(=O)(=O)Nc1ccc(N2CCCCC2)c(Cl)c1	-7%	7.1µM*	17
CC(=O)c1cc(NC(=O)c2cccc(C(F)(F)F)c2)c(=O)oc1C	3.5µM*	.	.
CC(=O)N1CC=CC1(CC(C)C)C(=O)NCCc1c[nH]c2ccccc12 (centres undefined)	14%	-6%	-88*
COc1ccc(N2CC(C)Cn3c2nc2c3c(=O)[nH]c(=O)n2C)cc1 (centres undefined)	10%	-11%	22
COc1ccc(NC(=O)N2CCN(c3ccc([N+](=O)[O-])cc3)CC2)cc1	-8%	.	.
Cc1ccc(C(=O)c2coc3cc([N+](=O)[O-])c(O)c([N+](=O)[O-])c23)cc1	?	14µM*	43
O=C(CN(Cc1ccccc1)S(=O)(=O)c1ccccc1)N1CCOCC1	-2%	0%	-101*
C/C(CC(=O)Nc1c(C)cc(C)cc1C)=N\NC(=O)c1cnccn1	6%	-2%	-23
CC1(C)CC(=O)C(C(N)=NC(=O)c2ccc([N+](=O)[O-])cc2)=C(O)C1	8%	.	.
CCOC(=O)c1n[nH]c(=O)c2ccccc12	4%	.	.
COc1ccc2cc3cc(C(=O)NCc4ccc5c(c4)OCO5)oc3nc2c1	?	?	39
CCN(CC#CCC1(O)c2ccccc2-c2ccccc21)CCO	-5%	-11%	37
CCOC(=O)c1c(NC(=S)NC)sc2c1CC(C)(C)SC2	25µM*	?	?
Cc1cc(C)nc(NNC2=CC(=[N+]3CCCC3)CCC2)n1	-1%	.	.
SMILES	ALDH1A1 inh	HPGD inh	PNC inhibitor
CCC(=O)O[C@@]1(C(=O)CCl)C(C)CC2C3CCC4=CC(=O)C=C[C@@]4(C)[C@]3(F)C(O)C[C@]21C (some centres undefined)	3%	-5%	.
CN(Cc1nc(-c2cccs2)no1)CC1COCCO1 (centres undefined)	18%	.	.
Cc1nc2nc3c(cn2n1)C(=O)CCC3	13%	-11%	?
Cc1cc(C(F)F)n2nc(C(=O)Nc3cccnc3Cl)nc2n1	?	-6%	-14
CCN1CCN(c2ccc(NC(=O)CCc3c(C)nc4c(-c5ccc(F)cc5)c(C)nn4c3C)cc2)CC1	-9%	.	.
COc1ccc(CNc2nc(NCc3ccc(OC)cc3)n(C(=O)c3ccccc3[N+](=O)[O-])n2)cc1	20µM*	-22%	-20
COc1cc(C(=O)NCc2cccc3ccccc23)cc(Cl)c1OC	-15%	1%	41
CC1(C)CC(=O)C2=C(C1)N(c1cccc(Cl)c1)C(=O)NC2(C(F)(F)F)C(F)(F)F	-17%	-10%	-80*
O=C(NCC1CCCO1)C1c2ccccc2C(=O)N1C1CCCCCCC1 (centres undefined)	-12%	-3%	65
C/C(Cn1cnc([N+](=O)[O-])n1)=N/NC(=O)COc1ccccc1Cl	14µM*	-6%	-4
CN1/C(=C\C=N\O)C(C)(C)c2ccccc21	-5%	.	.
CCOC(=O)C(=O)C1(C(=O)OCC)Oc2cc(OC)cc(OC)c2C(=O)C1c1ccccc1 (centres undefined)	10µM*	-10%	.
Nc1c(C(=O)NC2CC2)sc2nc3c(c(-c4ccco4)c12)CC/C3=C/c1ccco1	16µM*	16µM*	4
O=C(O)c1cnn(-c2ccccc2)c1-n1cccc1	-3%	-5%	-15
NC(=O)c1sc2nc3c(cc2c1N)CCC3	-1%	.	.
O=C(N/C(=C/c1ccco1)C(=O)N1CCCC1)c1cccs1	-10%	-13%	-106*
COc1cc([N+](=O)[O-])ccc1N/C=C/C(=O)c1cccs1	?	-6%	12
Brc1nc(Br)n(Cc2ccccc2)n1	8%	.	.
COc1ccc(C(=O)N2CC(=O)N(CCc3ccccc3)C(=O)C2)cc1OC	-10%	-6%	7
O=C(C1=C[C@@H](C2CCCCC2)C[C@@H](OCCCCO)O1)N1CCN(Cc2ccccc2)CC1	16µM*	.	.
O=C(Nc1ccc(F)cc1)N1CCc2ccccc2C1	-9%	.	.
COCc1cc(C)nc(OCC(=O)N/N=C/c2ccc(-c3cc([N+](=O)[O-])ccc3C)o2)c1C#N	-7%	-25%	-6
O=C(Cn1cnc2c(nnn2Cc2ccccc2F)c1=O)NCc1ccco1	-2%	32µM*	30
CCOC(=O)c1c(NC(C)=O)no[n+]1[O-]	-10%	-6%	?
O=C(O)CC1=C(O)C(=O)N(c2ccccc2)C1c1ccc(Br)cc1 (centres undefined)	8%	0%	-9
SMILES	ALDH1A1 inh	HPGD inh	PNC inhibitor
O=C(CS(=O)(=O)c1cn(Cc2ccc(Cl)cc2)c2ccccc12)N1CCCCC1	-13%	-12%	?
CSC1=N/C(=C\c2ccc(Br)o2)C(=O)S1	?	-11%	-9
CC(=O)NC(Cc1c[nH]c2ccccc12)C(=O)OCC(=O)Nc1cc(C)on1 (centres undefined)	-7%	-1%	-92*
COc1ccc(C(=O)NNC(=O)Nc2ccc(Cl)cc2)cc1	-1%	.	.
O=C(NCC(=O)N(Cc1ccccc1)C(C(=O)NC1CCCC1)c1ccncc1)c1ccco1 (centres undefined)	?	-13%	-16
O=C(Nn1nnnc1Nc1ccccc1)C12CC3CC(CC(C3)C1)C2	-10%	9%	45
C#CCOCCOCCOCCNc1nc(N2CCN(C(=O)[C@H](C)n3cc(CCCN=C(N)N)nn3)CC2)nc(N2CCN(C(=O)[C@H](C)n3cc(CCCN=C(N)N)nn3)CC2)n1	-1%	-4%	-4
CCC(CC)C(=O)Nc1cccc(/C(C)=N/NC(=O)c2c(Br)cnn2C)c1	-6%	-7%	29
Cc1ccc(C(=O)O)cc1-c1ccc(C=C2C(=O)c3ccccc3C2=O)o1	5µM*	.	.
O=c1c2ccccc2nnn1CSc1nc2ccccc2[nH]1	21%	-3%	-20
CC(C)C(=O)Nc1cccc(NC(=S)NC(=O)c2ccccc2Cl)c1	?	0%	39
Cc1cc(C)n(C(=O)CNc2ccc(C)c(C)c2)n1	25µM*	-2%	?
